Measurements taken from PubChem BioAssay (NCI).
About 79,000 compounds went through this panel and 15% of them were active in at least one assay; those are over-represented in the sample as a whole. Cut-off read from the data, not from the text of the source: active = growth inhibition above about 70%; inactive = the rest.

Legend:
[1] = NCI Yeast Anticancer Drug Screen. Data for the rad50 strain (AID 155);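 note: 0% = growth of vehicle-only cultures of the same strain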; settings: S. cerevisiae rad50 strain growth inhibition; at 50.0 µM; hits give high values
Summary of the method: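 Growth of the mutant yeast was measured after compound exposure and referenced to vehicle-treated cultures.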

[2] = NCI Yeast Anticancer Drug Screen. Data for the mec2-1 strain (AID 157); settings: S. cerevisiae mec2-1 strain, at 50.0 µM, hits give high values
Summary of the method: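 Strain: mec2-1 (DNA repair/cell cycle alteration). Compound exposure, then growth measured; inhibition expressed relative to vehicle.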

[3] = NCI Yeast Anticancer Drug Screen. Data for the sgs1 mgt1 strain (AID 161);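 note: 0% = growth of cultures given vehicle only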; settings: S. cerevisiae sgs1 mgt1 strain, at 50.0 µM, hits give high values
Summary of the method: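 Test agents were incubated with a DNA-repair-mutant yeast strain. Growth was then read and compared against vehicle-treated controls.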

[4] = NCI Yeast Anticancer Drug Screen. Data for the cln2 rad14 strain (AID 165);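 note: 0% = growth equal to vehicle treated cultures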; settings: S. cerevisiae cln2 rad14 strain, at 50.0 µM, hits give high values
Summary of the method: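 Compounds are applied to the cln2 rad14 yeast strain, and growth is then compared with that of vehicle-treated cultures to give inhibition.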

[5] = NCI Yeast Anticancer Drug Screen. Data for the mlh1 rad18 strain (AID 175); settings: S. cerevisiae mlh1 rad18 strain growth inhibition; at 50.0 µM; hits give high values
Summary of the method: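 Read-out is yeast growth inhibition, calculated against vehicle-only controls. The compound was applied to a strain engineered with DNA damage repair alterations.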

[6] = NCI Yeast Anticancer Drug Screen. Data for the bub3 strain (AID 167); settings: S. cerevisiae bub3 mutant strain, at 50.0 µM, hits give high values
Summary of the method: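 Whole-cell yeast assay. The mutant strain was incubated with compounds, and growth inhibition was determined by comparison with vehicle-treated cells.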

Measured: growth inhibition

ClCC(Cl)C1CCC(Cl)C(Cl)C1 (configuration not stated)
inactive: [1] 10.5% | [2] 6.1% | [3] -7.85% | [4] -3.9% | [5] 19.8%

CC(=O)OC/C(C)=C\CC(C)COC(C)=O (configuration not stated)
inactive: [1] -9.25% | [2] 3.35% | [3] 14.4% | [4] 2.4% | [5] -0.75%

CC(=O)CSc1ncnc2nc[nH]c12
inactive: [1] 0.1% | [2] 2.8% | [3] -0.5% | [4] -5.5% | [6] 5.85% | [5] -5.3%

O=Cc1ccc(F)cc1
inactive: [1] -7.9% | [2] -23.6% | [3] -4.1% | [4] -13.1% | [5] -17.4%

Cc1cc(Nc2ccc3c(c2)OCO3)c2cc3c(cc2n1)OCO3
inactive: [1] 10.6% | [2] -9.15% | [3] -14.9% | [4] 3.8% | [5] -42.1%

COc1cc(C(=O)N2CCN(c3ccccc3)CC2)c2ccccc2n1
inactive: [1] -3.8% | [2] 3.8% | [3] 10.7% | [4] 18.5% | [6] 9.2% | [5] 3.1%

C[C@H](CCC[C@H](C)OS(=O)(=O)c1ccccc1)OS(=O)(=O)c1ccccc1
inactive: [1] 9.3% | [2] -3.9% | [3] 5.85% | [4] 4.55% | [5] -16.6%

O=C1NC(=O)C(c2ccccc2)O1 (configuration not stated)
inactive: [1] -3.9% | [2] -12.1% | [3] 1.15% | [4] 14.7% | [5] 10.8%

Nc1ncnc(Nc2ccc(C(F)(F)F)cc2)n1
inactive: [1] 44% | [2] 8.35% | [3] 1.35% | [4] 13.2% | [5] 17.9%

CCC12OC(COc3ccccc3)CN1CCN2c1ccccc1 (configuration not stated)
inactive: [1] -12.2% | [2] -6.15% | [3] -10.7% | [4] 3.15% | [6] -15.1% | [5] -11.5%

CCNC(=O)OCCc1c2ccccc2nc2ccccc12
inactive: [1] 51.4% | [2] 36.5% | [3] 42.4% | [4] 36.1% | [5] 54.2%

COc1c(CNC(=O)CCl)cc2[nH]c(C)cc2c1CNC(=O)CCl
inactive: [1] 4.9% | [2] 4.95% | [3] 17.3% | [4] 2.2% | [5] -25.9%

C1C[S+]2CC[S+]1CC2
inactive: [1] 3.5% | [2] 28.9% | [3] 24.3% | [4] -5.95% | [6] 19.2% | [5] 28.2%

O=S(=O)(O)c1ccc(O)c(C2CCCCC2)c1
inactive: [1] -7.1% | [2] -8.4% | [3] -21.1% | [4] -23.2% | [5] 31.4%

COC1(OC)C2(Cl)C(Cl)=C(Cl)C1(Cl)C1COCC12 (configuration not stated)
inactive: [1] -48% | [2] 17.5% | [3] -40.2% | [4] 12.8% | [5] -8.6%

O=C(O)c1ccccc1Cc1ccc2c(c1)CCCC2
inactive: [1] 17.4% | [2] 12.2% | [3] -4.6% | [4] -28.9% | [6] 25.7% | [5] 47.3%

CN=S(=O)(OCCCCCOS(=O)(=NC)c1ccc(C)cc1)c1ccc(C)cc1 (configuration not stated)
inactive: [1] 3.75% | [2] -33.8% | [3] -22.9% | [4] -43.4% | [5] -34.9%

C=CCC(O)C=C (configuration not stated)
inactive: [1] 10.3% | [2] -14.9% | [3] 5.4% | [6] -5.35% | [5] 12.4%

CCOc1ccccc1NC(=O)CCl
inactive: [1] 16.4% | [2] 3.2% | [3] 8.6% | [6] 18.9% | [5] 39.9%

OC1Cc2ccccc2C1
inactive: [1] -32.5% | [2] -26.4% | [3] -17.6% | [6] -28.1% | [5] -18.6%

ClCC(Cl)[C@@H]1CC2C=CC1C2 (some centres not stated)
inactive: [1] 2.85% | [2] -3.65% | [3] 10.3% | [6] 11.2% | [5] -6.1%

Cn1c(=O)c2[nH]c(CCCCC(=O)O)nc2n(C)c1=O
inactive: [1] -7.8% | [2] -13.2% | [3] -34.1% | [6] -39.4% | [5] 4.2%

CC(O)C(F)(F)C(F)(F)C(F)(F)F (configuration not stated)
inactive: [1] 7.8% | [2] -16.6% | [3] 19.9% | [6] -2.7% | [5] 20.8%

Nc1ccc(F)cc1F
inactive: [1] 6% | [2] -2.25% | [3] -3.7% | [6] 18.1% | [5] 7.35%

O=C(OCC1CCCO1)c1ccc([N+](=O)[O-])cc1 (configuration not stated)
inactive: [1] 2.05% | [2] 21.6% | [3] 12.9% | [6] 30.9%

C=CC(C)C(C)(C)O (configuration not stated)
inactive: [1] -3.2% | [2] -43.5% | [3] -1% | [4] 4.25% | [5] -2.4%

NC(=O)c1cc2c3ccccc3ccn2c1-c1ccccc1
inactive: [1] 35.8% | [2] 27.2% | [3] 46.7% | [6] 64% | [5] 60%

CCN(C(=O)Nc1ccccc1Cl)c1ccccc1
inactive: [1] 8.75% | [2] 13.1% | [3] 8.8% | [6] 7.8% | [5] 11.6%

O=C1CSc2ccccc2N1
inactive: [1] -35% | [2] -8.45% | [3] 32% | [6] 1.3% | [5] 11.2%

COc1ccc2c(ccc[n+]2C)c1
inactive: [1] 19.6% | [2] 30.9% | [3] 3.65% | [6] -15.7% | [5] -25.4%

C=COC(=O)C(C)(C)C
inactive: [1] 8.3% | [2] -13.8% | [4] 21.4% | [6] -0.45%

C=CCc1cc(OC)c(O)c(OC)c1
inactive: [1] 1.95% | [2] 1.3% | [3] -14.2% | [6] 0.75% | [5] -0.6%

CSc1nc2[nH]ncc2c(=O)[nH]1
inactive: [1] -19.8% | [2] 5.85% | [3] 15.4% | [6] -3.05% | [5] -6.15%

Oc1cccc(CNC2CCCCC2)c1
inactive: [1] 3.5% | [2] 0.25% | [3] -0.6% | [6] -22.4% | [5] 9.15%

O=S1(=O)c2ccccc2Oc2ccccc21
inactive: [1] -26.2% | [2] -19.4% | [3] -23.7% | [6] 3.4% | [5] -14.6%

O=c1n(CC2CO2)c(=O)n(CC2CO2)n1CC1CO1 (configuration not stated)
inactive: [1] 16.9% | [2] -5.75% | [3] 1.05% | [6] -26.7%

CCOC(OCC)C(=O)c1ccccc1
inactive: [1] -0.5% | [2] -19.9% | [3] -4.1% | [6] 6.25% | [5] 25.1%

COc1cccc(N=CNc2cccc(OC)c2)c1
inactive: [1] -36.2% | [2] -34.7% | [3] -17.4% | [6] -11.8% | [5] -27.9%

O=C(NCc1ccccc1)/C(=C/c1ccccc1)NC(=O)c1ccccc1
inactive: [1] -33.1% | [2] -31.4% | [3] -33.9% | [6] -12.3% | [5] -42.5%

CCOC(=O)CO
inactive: [1] 26% | [2] 6.85% | [3] -13.4% | [4] 0.3% | [5] 18.9%
